Screens as filed in PubChem.
RecA intein inh: blocks M. tuberculosis RecA intein splicing; P9WHJ3; cell-free RecA intein splicing, fluorescence; inhibition, % (test concentration not listed); 290,000 tested, 0.75% active; in the data active means inhibition above about 30%
Target sequence (P9WHJ3 whole entry, looked up): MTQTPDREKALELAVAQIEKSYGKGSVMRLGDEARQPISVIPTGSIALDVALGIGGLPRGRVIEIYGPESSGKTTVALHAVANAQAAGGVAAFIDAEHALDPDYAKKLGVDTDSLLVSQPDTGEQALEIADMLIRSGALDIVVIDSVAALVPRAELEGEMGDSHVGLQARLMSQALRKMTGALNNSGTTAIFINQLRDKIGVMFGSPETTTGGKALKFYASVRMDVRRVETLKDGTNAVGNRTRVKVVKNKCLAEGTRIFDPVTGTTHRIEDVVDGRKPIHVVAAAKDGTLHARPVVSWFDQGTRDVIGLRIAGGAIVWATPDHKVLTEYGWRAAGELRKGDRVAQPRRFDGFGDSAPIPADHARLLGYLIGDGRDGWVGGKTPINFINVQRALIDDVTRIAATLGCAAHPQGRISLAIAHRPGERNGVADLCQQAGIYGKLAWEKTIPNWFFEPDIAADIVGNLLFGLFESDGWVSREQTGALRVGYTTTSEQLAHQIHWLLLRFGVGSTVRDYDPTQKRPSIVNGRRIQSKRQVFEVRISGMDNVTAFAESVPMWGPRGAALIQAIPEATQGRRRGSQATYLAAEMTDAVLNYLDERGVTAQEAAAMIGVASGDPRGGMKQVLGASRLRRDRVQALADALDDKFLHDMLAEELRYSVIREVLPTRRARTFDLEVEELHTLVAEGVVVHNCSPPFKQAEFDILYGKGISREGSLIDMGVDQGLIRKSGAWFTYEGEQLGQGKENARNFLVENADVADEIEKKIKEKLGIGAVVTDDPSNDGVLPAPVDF
CCHFV vOTU inh: blocks the CCHF virus ovarian tumor domain protease | CCHFV vOTU protease, Pep-AMC fluorescence | inhibition, % at 11.5 µM | 370,000 tested, 0.55% active | AID 651958; in the data active means inhibition above about 30%
SSB-PriA inh: blocks PriA binding to SSB C-terminal tail; AID 1272365; 430,000 tested, 0.6% active; inhibition, % at 33 µM; AlphaScreen SSBct-PriA binding, biotinylated peptide; in the data active means inhibition mostly above about 37%, no sharp cut-off; inactive means mostly below about 20%
SARS 3CLpro inh: SARS-CoV 3CLpro protease inhibition | P0C6X7 | AID 1706 | inhibition, % at 6 µM | recombinant SARS-CoV 3CLpro, quenched FRET peptide cleavage | 290,000 tested, 0.14% active; in the data active means inhibition above about 12%
VHR inh abs: DUSP3 (human) phosphatase inhibition; recombinant VHR phosphatase, pNPP absorbance; inhibition, % at 13.3 µM; 290,000 tested, 0.52% active; AID 1654; in the data active means inhibition above about 50%
A number is an active result; . = inactive; / = no result shown; + = active, no number. Hits are enriched below; roughly 1.7% of the tested compounds scored in any of these assays.

SMILES | RecA intein inh | CCHFV vOTU inh | SSB-PriA inh | SARS 3CLpro inh | VHR inh abs
COc1cccc(-c2nc3n(n2)C(c2cc(OC)c(OC)cc2OC)C(C(N)=O)=C(C)N3)c1 (centres undefined) | / | / | . | / | /
CCN1CCN(c2cc(N3CCc4ccccc4C3)c([N+](=O)[O-])cc2F)CC1 | / | / | 83.2 | / | /
COc1ccccc1-c1nc(COC(=O)c2nnn(-c3ccc(C)c(C)c3)c2C)c(C)o1 | / | / | . | / | /
Cc1ccc(S(=O)(=O)NCCCCCC(=O)Nc2ccccc2)cc1 | . | . | . | . | .
O=C(CSCc1ccc(Br)cc1)N/N=C/c1ccc(Sc2cccc3cccnc23)o1 | / | / | + | / | /
COc1cc(NC(=O)CN2C(=O)CN(C)C2=O)c(C)cc1[N+](=O)[O-] | . | . | . | . | .
CNC(=S)N/N=C(\C)c1ccc(C(C)(C)C)cc1 | . | . | / | . | 59.9
Cn1cc([C@@H](O)CNC(=O)c2ccc3nsnc3c2)c2ccccc21 | / | / | . | / | /
COc1ccc(OCc2cc(C(=O)NC3CCc4ccccc43)no2)c(Cl)c1 (centres undefined) | . | . | . | . | .
COc1ccc(Cl)cc1NC(=O)Nc1ccc2c(c1)N(S(=O)(=O)c1cccs1)CCC2 | / | / | . | / | /
O=C(NC1CCC(Oc2cnccn2)CC1)c1ccoc1 (centres undefined) | / | / | . | / | /
Cc1[nH]c(=O)nc(C(=O)O)c1C | / | / | . | / | /
O=S(=O)(c1ccc(Cl)cc1)c1snnc1-c1ccccc1 | 81 | . | . | . | .
CN(C)c1cc(Nc2ccc(O)cc2)c([N+](=O)[O-])c2nonc12 | . | . | . | . | .
CCc1noc(C)c1C(=O)N(C)CC(=O)Nc1ccc(Cl)c(Cl)c1 | . | . | . | / | /
Cc1cc(/C=C(\C#N)C(=O)Nc2ccccc2)c(C)n1-c1cccnc1 | . | . | . | . | .
O=C(c1ccc(-n2cccc2)cc1)N(CCc1cccs1)C1CCOCC1 | / | / | . | / | /
COc1ccc(S(=O)(=O)N(C)CC(=O)N2CCCC2)cc1OC | . | . | . | . | 53
Cc1cccc(OCCN2CSC(=S)N(C)C2)c1 | 42 | . | . | . | .
O=C1c2ccccc2C(=O)N1CCCCN(C(=O)c1cccc([N+](=O)[O-])c1)c1ccc(Cl)cc1 | . | . | . | . | .
O=C(CSc1ccc(-c2ccccc2)nn1)Nc1cccc(F)c1 | / | / | . | / | /
CCn1c(SCC(=O)Nc2ccc(Cl)cc2)nnc1C1CC1 | . | . | . | . | .
Cc1ccc(C)c(NC(=O)CSc2ncc(S(=O)(=O)c3cccc(Cl)c3)c(=O)[nH]2)c1 | / | / | . | / | /
COc1c2ccc(C(=O)N3CCN(c4ncccn4)CC3)cc2nn1C | / | / | . | / | /
O=C(Cn1c(=O)oc2ccccc21)NCCn1ccnc1-c1ncccn1 | / | / | 99 | / | /
SMILES | RecA intein inh | CCHFV vOTU inh | SSB-PriA inh | SARS 3CLpro inh | VHR inh abs
C=CCC[C@@H](Cc1ccc(F)cc1)C(=O)OC[C@@H](NC(=O)[C@H](CC=C)CC(=O)N(CCO)Cc1ccccc1)c1ccccc1 | / | . | . | / | /
OCCCNC(=S)Nc1ccc2nccnc2c1 | . | . | . | . | .
CCOC(CNC(=O)c1ccc(N2CCc3ccccc32)c([N+](=O)[O-])c1)OCC | . | . | 63 | . | .
O=C(Nc1ccc(Nc2ccc(-n3cccn3)nn2)cc1)c1ccco1 | / | / | 89 | / | /
O=C(CCn1ccc(=O)[nH]c1=O)N1CC(c2nc(-c3ccco3)no2)C1 | / | / | . | / | /
Cc1ccc(C)c(C(=O)Nc2nnc(-c3ccc(C)c(C)c3)o2)c1 | / | / | . | / | /
CCOC(=O)Cn1cc(/C=N/NC(=O)CC#N)c2ccccc21 | 52 | . | . | . | .
COc1ccc(C)cc1NC(=O)CSc1ccc(-c2ccccn2)nn1 | . | . | 52 | . | .
Cc1cc(C(=O)NN=Cc2c(CO)cnc(C)c2O)c2ccccc2n1 | / | / | 40 | / | /
O=C(NCC(c1cccs1)N1CCOCC1)c1ccccc1NS(=O)(=O)c1cccc([N+](=O)[O-])c1 (centres undefined) | . | . | . | . | 55.6
Cc1ccc(C)c(S(=O)(=O)N2CCN(Cc3cc4c(cc3O)OCO4)CC2)c1 | / | . | 41.2 | / | /
COC(=O)c1cc(NC(=O)CN(c2ccccc2OC)S(=O)(=O)c2ccccc2)ccc1Cl | . | . | . | 13.4 | .
Cc1nnc(NC(=O)c2c(-c3ccccc3)noc2C)s1 | . | . | . | . | .
CC(=O)Oc1ccc(C(=O)Nc2cccc(C(=O)c3cccc(NC(=O)c4ccc(OC(C)=O)cc4)c3)c2)cc1 | . | . | . | . | .
CCOc1c(C)cc(S(=O)(=O)Nc2ccc3c(c2)N(C(=O)CC)CCC3)cc1C | / | / | . | / | /
Clc1cccc(CSc2ncn(-c3ccccc3)n2)c1 | / | . | . | . | .
COc1cc(C)c(S(=O)(=O)Nc2cnc(N3CCCC3)nc2)cc1C | / | / | . | / | /
CCC(CC)c1nnc(NC(=O)c2c(-c3ccccc3)noc2C)s1 | . | . | . | . | 50
Cc1ccc(-c2csc3nc[nH]c(=S)c23)cc1C | . | . | 48 | . | .
CCn1ccnc1CN(C)C(=O)c1cc(COc2ccc(OC)c3ccccc23)on1 | . | . | 39 | . | .
COc1ccccc1NC(=O)NCCn1ccnc1-c1ncccn1 | / | / | 39 | / | /
FC(F)(F)c1ccc(CSc2nccn2-c2ccccc2)cc1 | . | . | 48 | . | .
O=C(Cc1c[nH]c2ccccc12)N[C@H]1CCN(c2ccccn2)C1 | / | / | . | / | /
O=C(N/C(=C/C=C/c1ccccc1)C(=O)N1CCCCC1)c1ccc([N+](=O)[O-])cc1 | / | . | 39.1 | . | .
C=CCn1c(=NC(=O)c2cccc(N3C(=O)CCC3=O)c2)sc2c(C)cc(C)cc21 | / | / | . | / | /
SMILES | RecA intein inh | CCHFV vOTU inh | SSB-PriA inh | SARS 3CLpro inh | VHR inh abs
CC(C)S(=O)(=O)c1ccc(CC(=O)NCc2nn(C)c3c2COCC3)cc1 | / | / | . | / | /
N#CC1=C(N)Oc2c(ccc3cccnc23)C1c1cccnc1 (centres undefined) | . | . | 88 | . | .
CCN(CC)CCN(Cc1cc2cc3c(cc2[nH]c1=O)OCO3)C(=S)NCCCN(C)C | . | . | . | . | 52
O=C(Cn1nc2n(c(=O)c1=O)CCN2c1ccc(F)cc1)Nc1ccc(OC(F)(F)F)cc1 | / | / | . | / | /
CCOc1ccc2c(c1)C(NC(C)=O)C(=O)N2CCN1CCOCC1 (centres undefined) | 43 | . | . | . | .
CC(=NNC(=O)c1nnn(-c2nonc2N)c1CN(C)c1ccccc1)c1ccccn1 | / | / | 90 | / | /
CC1=NN(c2ccccc2)C(=O)/C1=C/c1c(O)[nH]c(=O)[nH]c1=O | 43 | . | / | . | .
O=C(C[C@H](Sc1cccc2cccnc12)c1ccc(OC(F)F)cc1)c1ccco1 | / | / | 83 | / | /
CCCCCCCCn1c(NS(=O)(=O)c2ccc(C)cc2)c(S(=O)(=O)c2ccc(C)cc2)c2nc3ccccc3nc21 | / | / | 54.2 | / | /
CCCOc1ccc(C(=O)Nc2ccc(S(=O)(=O)Nc3cc(C)nc(C)n3)cc2)cc1 | . | . | . | . | 52
O=C(c1ccc(-n2cccc2)cc1)N1CCS[C@H](c2ccccc2)CC1 | / | / | 35.0 | / | /
O=S(=O)(NCC1CCN(Cc2ccsc2)CC1)c1ccc2c(c1)OCCCO2 | / | / | . | / | /
COc1ccc(C)cc1CN1C(=O)c2ccccc2C1=O | . | . | . | . | 53
O=C(Cn1[nH]c(=O)ccc1=O)Nc1nc(-c2ccccn2)cs1 | / | / | 97.3 | / | /
CCCN1CCCc2cc(CCNS(=O)(=O)c3ccc(C)cc3)ccc21 | / | / | . | / | /
O=C(CN1CCN(c2nccn2-c2ccccc2F)CC1)N1CCc2ccccc21 | / | / | 44 | / | /
O=C(N/N=C/c1ccc(OC(=O)c2cccs2)cc1)c1ccccn1 | . | . | / | . | 53
